Assay results from PubChem BioAssay (EPA / NIEHS).
The source made the active and inactive calls. How the source made its calls: active means hit-call score of the fitted dose curve at least 0.9, where 1 is the maximum; inactive means score below 0.9.

How the values were obtained:
[1] = ATG_GLI_CIS: Attagene CIS-FACTORIAL HepG2 Assay for human Zinc Finger Protein GLI1 (AID 2282945); details: HepG2, Attagene cis-factorial reporter mRNA, GLI element; actives raise or lower the signal
How it was run: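 HepG2 cells transiently transfected with cis-promoter multiplexed reporter units report endogenous transcription factor activity. After 24 h chemical exposure, reporter mRNA was quantified by RT-PCR, 6-FAM labelling, HpaI digestion and capillary electrophoresis, with bidirectional fitting against DMSO.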

[2] = ATG_GRE_CIS: Attagene CIS-FACTORIAL HepG2 Assay for human Glucocorticoid Response Elements (GRE) (AID 2282947); details: HepG2 GRE cis-reporter, Attagene multiplex mRNA; actives raise or lower the signal
How it was run: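 HepG2, transient cis-reporter transfection, 24 h. Reporter mRNA: RT-PCR then CE, fluorescence. Fit both directions vs DMSO.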

[3] = ATG_ISRE_CIS: Attagene CIS-FACTORIAL HepG2 Assay for human Interferon Regulatory Factor 1 (IRF1) binding to an Interferon-Stimulated Response Element (ISRE) (AID 2282948); details: HepG2 ISRE cis-reporter (Attagene), mRNA transcription readout; actives raise or lower the signal
How it was run: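 Multiplexed mRNA reporter readout in human liver HepG2 cells: cis-element-driven reporters transfected, compound added for 24 h, transcripts amplified, fluorescently labelled and sized by capillary electrophoresis; curve fitting bidirectional against DMSO.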

[4] = ATG_M_32_CIS: Attagene CIS-FACTORIAL HepG2 Assay for M32 Transcription Factor (Internal Marker) (AID 2282949); details: HepG2 Attagene cis-factorial M32 reporter, mRNA; actives raise or lower the signal;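 further: background control marker of the multiplexed CIS panel rather than a real target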
How it was run: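 Transient MRTU transfection of HepG2; 24 h compound treatment; TriZol RNA, oligo(dT) RT, reporter PCR, 6-FAM primer extension, HpaI cut, CE. Gain/loss of signal vs DMSO.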

[5] = target: Hepatocyte nuclear factor 6 (Homo sapiens) (UniProt Q9UBC0); experiment: ATG_HNF6_CIS: Attagene CIS-FACTORIAL HepG2 Assay for human Hepatocyte Nuclear Factor 6 (HNF6) (AID 2282952); details: HepG2 Attagene cis-factorial HNF6 reporter transcription; actives raise or lower the signal
Hepatocyte nuclear factor 6 (Homo sapiens), sequence (Q9UBC0 whole entry, looked up, the tested form may be a part): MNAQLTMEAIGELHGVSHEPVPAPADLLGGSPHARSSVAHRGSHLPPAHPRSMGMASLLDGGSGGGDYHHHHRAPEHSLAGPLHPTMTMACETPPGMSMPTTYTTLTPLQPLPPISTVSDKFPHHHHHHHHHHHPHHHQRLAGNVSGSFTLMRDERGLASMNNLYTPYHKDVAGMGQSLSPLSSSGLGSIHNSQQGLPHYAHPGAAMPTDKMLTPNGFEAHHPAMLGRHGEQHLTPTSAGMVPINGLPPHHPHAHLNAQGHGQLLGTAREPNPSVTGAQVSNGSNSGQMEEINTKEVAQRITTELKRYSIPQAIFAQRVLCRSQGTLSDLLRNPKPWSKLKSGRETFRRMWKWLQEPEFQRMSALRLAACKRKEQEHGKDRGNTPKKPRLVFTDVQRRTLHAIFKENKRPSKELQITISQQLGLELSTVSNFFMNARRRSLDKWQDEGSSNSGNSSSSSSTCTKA
How it was run: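 Twenty-four-hour chemical treatment of reporter-transfected HepG2 cells precedes RNA isolation, DNase-treated reverse transcription and PCR of reporter sequences. Labelled fragments are sized by capillary electrophoresis and fitted bidirectionally versus DMSO.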

[6] = target: Heat shock factor protein 1 (Homo sapiens) (UniProt Q00613); experiment: ATG_HSE_CIS: Attagene CIS-FACTORIAL HepG2 Assay for human Heat Shock Transcription Factor 1 (HSE) (AID 2282953); details: HepG2 HSE cis-reporter, Attagene RNA transcription; actives raise or lower the signal
Heat shock factor protein 1 (Homo sapiens), sequence (Q00613 whole entry, looked up): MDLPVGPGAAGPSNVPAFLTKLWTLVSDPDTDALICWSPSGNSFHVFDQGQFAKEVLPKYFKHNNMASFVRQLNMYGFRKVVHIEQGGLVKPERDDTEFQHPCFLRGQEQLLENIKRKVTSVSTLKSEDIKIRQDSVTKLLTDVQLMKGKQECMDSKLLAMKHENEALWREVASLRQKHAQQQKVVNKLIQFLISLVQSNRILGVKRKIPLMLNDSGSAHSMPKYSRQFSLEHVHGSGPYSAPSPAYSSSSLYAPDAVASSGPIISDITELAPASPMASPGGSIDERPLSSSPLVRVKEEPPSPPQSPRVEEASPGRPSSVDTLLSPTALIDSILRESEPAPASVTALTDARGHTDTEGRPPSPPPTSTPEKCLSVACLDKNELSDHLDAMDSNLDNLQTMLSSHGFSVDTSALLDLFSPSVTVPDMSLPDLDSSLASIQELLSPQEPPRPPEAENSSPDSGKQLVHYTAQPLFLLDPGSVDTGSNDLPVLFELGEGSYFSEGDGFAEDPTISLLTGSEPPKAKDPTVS
How it was run: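 HepG2 cells transiently transfected with multiple reporter transcription units under cis-regulatory promoter control, measuring endogenous transcription factor activity. After 24 h chemical exposure, reporter mRNA quantified by RT-PCR, fluorescent labelling, HpaI digestion and capillary electrophoresis; bidirectional fit versus DMSO.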

[7] = ATG_MRE_CIS: Attagene CIS-FACTORIAL HepG2 Assay for human Metal Responsive Element (MRE) (AID 2282954); details: HepG2 MRE cis-reporter transcription, Attagene multiplex; actives raise or lower the signal
How it was run: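 Readout: capillary electrophoresis of 6-FAM-labelled, HpaI-digested RT-PCR reporter products. System: HepG2 cells carrying transient multiplexed cis reporters, dosed 24 h. Analysis: bidirectional fit, DMSO baseline.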

[8] = ATG_PBREM_CIS: Attagene CIS-FACTORIAL HepG2 Assay for human Phenobarbital-responsive Enhancer Module (PBREM) (AID 2282955); details: HepG2 PBREM cis-reporter, Attagene multiplexed transcription; actives raise or lower the signal
How it was run: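 Multiplexed cis-reporter readout in human hepatoma HepG2 cells; PBREM-regulated transcript quantified after 24 h exposure by fluorescent RT-PCR fragment analysis. Signal changes up or down fitted relative to DMSO.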

[9] = target: Paired box protein Pax-6 (Homo sapiens) (UniProt P26367); experiment: ATG_Pax6_CIS: Attagene CIS-FACTORIAL HepG2 Assay for human Paired Box 6 (PAX6) (AID 2282956); details: HepG2 CIS-FACTORIAL PAX6 reporter transcription, RNA readout; actives raise or lower the signal
Paired box protein Pax-6 (Homo sapiens), sequence (P26367 whole entry, looked up): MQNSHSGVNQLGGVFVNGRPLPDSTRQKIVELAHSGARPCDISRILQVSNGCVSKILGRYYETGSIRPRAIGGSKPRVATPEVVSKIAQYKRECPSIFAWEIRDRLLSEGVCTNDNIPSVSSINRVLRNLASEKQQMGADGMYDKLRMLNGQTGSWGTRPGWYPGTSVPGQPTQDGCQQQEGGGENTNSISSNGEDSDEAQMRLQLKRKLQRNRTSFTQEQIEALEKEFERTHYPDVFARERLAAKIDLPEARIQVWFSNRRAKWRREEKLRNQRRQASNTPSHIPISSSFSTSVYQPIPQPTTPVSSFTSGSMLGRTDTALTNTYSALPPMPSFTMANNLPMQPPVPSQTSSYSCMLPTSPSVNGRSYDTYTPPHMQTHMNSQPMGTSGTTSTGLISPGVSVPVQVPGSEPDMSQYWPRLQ
How it was run: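 Fluorescent RT-PCR products separated by capillary electrophoresis report PAX6-linked promoter mRNA in HepG2 cells 24 h post-dose. Curves fitted bidirectionally, DMSO as negative control.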

[10] = ATG_PXRE_CIS: Attagene CIS-FACTORIAL HepG2 Assay for human Pregnane X Receptor Element (PXRE) (AID 2282957); details: HepG2 Attagene CIS-FACTORIAL PXRE reporter, mRNA; actives raise or lower the signal
How it was run: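 Bidirectional activity, baselined to DMSO, derived from reporter mRNA fluorescence (RT-PCR plus capillary electrophoresis) in HepG2 cells bearing cis-promoter reporter units, 24 h exposure.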

[11] = ATG_PPRE_CIS: Attagene CIS-FACTORIAL HepG2 Assay for human Peroxisome Proliferator-activated Response Element (PPRE) (AID 2282958); details: HepG2 PPRE cis-element reporter, Attagene transcription factor profiling; actives raise or lower the signal
How it was run: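 DMSO served as negative control and baseline for bidirectional curve fitting. Signal came from PPRE-regulated reporter mRNA in HepG2 cells, measured 24 h post-dosing by RT-PCR, 6-FAM primer extension and capillary electrophoresis.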

[12] = ATG_RORE_CIS: Attagene CIS-FACTORIAL HepG2 Assay for human RAR-related Orphan Receptor Element (RORE) (AID 2282959); details: HepG2 Attagene cis-factorial RORE reporter, mRNA; actives raise or lower the signal
How it was run: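 Transfect HepG2 with MRTUs; treat 24 h; extract RNA; RT with oligo(dT); PCR with reporter-specific primers; 6-FAM primer extension; HpaI digest 2 h at 37 C; capillary electrophoresis. Fit vs DMSO, bidirectional.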

[13] = ATG_Sox_CIS: Attagene CIS-FACTORIAL HepG2 Assay for human SRY-box transcription factor (SOX) (AID 2282960); details: HepG2 Attagene cis-factorial SOX reporter, mRNA; actives raise or lower the signal
How it was run: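 Fluorescence-labelled cDNA fragments from reporter transcripts, sized by CE, give the signal. Cells: HepG2, transiently transfected with cis-regulated reporter units. Exposure 24 h; DMSO negative control; bidirectional curve fitting.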

[14] = target: Transcription factor Sp1 (Homo sapiens) (UniProt P08047); experiment: ATG_Sp1_CIS: Attagene CIS-FACTORIAL HepG2 Assay for human Specificity Protein 1 (Sp1) (AID 2282961); details: HepG2 Sp1 cis-reporter transcription, actives raise or lower the signal
Transcription factor Sp1 (Homo sapiens), sequence (P08047 whole entry, looked up): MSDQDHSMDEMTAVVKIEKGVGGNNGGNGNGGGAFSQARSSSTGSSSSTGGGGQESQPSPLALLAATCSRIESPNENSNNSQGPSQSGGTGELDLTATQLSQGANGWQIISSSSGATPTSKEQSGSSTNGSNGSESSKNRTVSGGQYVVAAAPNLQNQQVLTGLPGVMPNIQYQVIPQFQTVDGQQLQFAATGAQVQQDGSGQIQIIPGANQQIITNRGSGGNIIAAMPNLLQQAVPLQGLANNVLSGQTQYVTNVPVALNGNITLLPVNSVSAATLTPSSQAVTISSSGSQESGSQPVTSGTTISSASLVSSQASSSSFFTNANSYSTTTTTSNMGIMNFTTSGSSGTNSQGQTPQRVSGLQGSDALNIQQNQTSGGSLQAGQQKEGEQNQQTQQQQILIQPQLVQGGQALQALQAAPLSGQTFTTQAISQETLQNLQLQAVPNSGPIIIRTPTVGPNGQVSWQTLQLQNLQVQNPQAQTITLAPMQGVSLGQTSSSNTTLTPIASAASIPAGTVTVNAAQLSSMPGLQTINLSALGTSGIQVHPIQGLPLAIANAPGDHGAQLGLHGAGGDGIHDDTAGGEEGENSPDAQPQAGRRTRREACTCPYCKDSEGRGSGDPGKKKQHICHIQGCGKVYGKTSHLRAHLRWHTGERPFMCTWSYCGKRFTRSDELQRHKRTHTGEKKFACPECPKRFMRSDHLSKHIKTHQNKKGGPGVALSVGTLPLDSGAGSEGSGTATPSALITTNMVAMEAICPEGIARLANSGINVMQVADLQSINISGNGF
How it was run: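 Chemicals are dosed onto HepG2 cells transfected with multiple cis-promoter reporter constructs, and after 24 h reporter RNA is reverse-transcribed, PCR-amplified and resolved by capillary electrophoresis for fluorescence quantitation; activity is scored up or down against DMSO.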

[15] = ATG_SREBP_CIS: Attagene CIS-FACTORIAL HepG2 Assay for human Sterol Regulatory Element Binding (SREBP) (AID 2282962); details: HepG2 Attagene cis-factorial SREBP reporter, mRNA; actives raise or lower the signal
How it was run: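 Endogenous factor activity is measured in HepG2 through multiplexed reporter units under cis-element control. Following a 24 h incubation, reporter transcripts are reverse-transcribed, PCR-amplified and sized by capillary electrophoresis; activity is fitted in both directions relative to DMSO.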

[16] = target: Signal transducer and activator of transcription 3 (Homo sapiens) (UniProt P40763); experiment: ATG_STAT3_CIS: Attagene CIS-FACTORIAL HepG2 Assay for human Signal Transducer and Activator of Transcription 3 (STAT3) (AID 2282963); details: HepG2, Attagene cis-factorial STAT3 reporter transcription; actives raise or lower the signal
Signal transducer and activator of transcription 3 (Homo sapiens), sequence (P40763 whole entry, looked up): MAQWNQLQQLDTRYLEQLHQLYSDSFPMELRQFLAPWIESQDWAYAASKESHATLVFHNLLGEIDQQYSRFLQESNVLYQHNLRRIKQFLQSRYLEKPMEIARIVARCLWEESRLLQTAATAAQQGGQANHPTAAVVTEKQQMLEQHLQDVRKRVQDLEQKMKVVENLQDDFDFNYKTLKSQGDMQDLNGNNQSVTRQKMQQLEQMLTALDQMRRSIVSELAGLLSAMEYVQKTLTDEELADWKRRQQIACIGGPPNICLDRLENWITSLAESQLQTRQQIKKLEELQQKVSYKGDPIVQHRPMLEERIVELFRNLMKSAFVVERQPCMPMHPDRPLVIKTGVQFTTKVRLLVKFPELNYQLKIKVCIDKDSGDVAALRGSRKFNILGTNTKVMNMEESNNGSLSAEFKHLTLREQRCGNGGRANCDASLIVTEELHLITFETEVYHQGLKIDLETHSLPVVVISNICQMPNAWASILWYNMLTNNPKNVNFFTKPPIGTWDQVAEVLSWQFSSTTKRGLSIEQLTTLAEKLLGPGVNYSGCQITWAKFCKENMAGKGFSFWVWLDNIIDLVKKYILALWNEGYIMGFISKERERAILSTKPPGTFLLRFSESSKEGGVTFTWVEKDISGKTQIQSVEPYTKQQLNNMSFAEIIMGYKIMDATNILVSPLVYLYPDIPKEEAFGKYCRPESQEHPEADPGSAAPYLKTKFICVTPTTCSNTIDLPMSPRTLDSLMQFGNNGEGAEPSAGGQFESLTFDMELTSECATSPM
How it was run: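 Uses human liver HepG2 transiently carrying cis-regulated reporter transcription units. Following 24 h dosing, reporter mRNA induction was detected by RT-PCR and capillary electrophoresis, analysed bidirectionally versus DMSO.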

[17] = ATG_TA_CIS: Attagene CIS-FACTORIAL HepG2 Assay for human TA Basal Promoter (AID 2282964); details: HepG2 Attagene CIS-factorial TA basal promoter reporter; actives raise or lower the signal
How it was run: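 HepG2 cells transiently transfected with multiplexed cis-promoter reporter units, dosed 24 h. Reporter mRNA measured by RT-PCR, 6-FAM labelling, HpaI digestion and capillary electrophoresis; bidirectional fit versus DMSO baseline, serving as background control.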

[18] = target: Hypoxia-inducible factor 1-alpha (Homo sapiens) (UniProt Q16665); experiment: ATG_HIF1a_CIS: Attagene CIS-FACTORIAL HepG2 Assay for human Hypoxia Inducible Factor 1 (HIF1A) (AID 2282951); details: HepG2 Attagene cis-factorial HIF1a reporter transcription; actives raise or lower the signal
Hypoxia-inducible factor 1-alpha (Homo sapiens), sequence (Q16665 whole entry, looked up): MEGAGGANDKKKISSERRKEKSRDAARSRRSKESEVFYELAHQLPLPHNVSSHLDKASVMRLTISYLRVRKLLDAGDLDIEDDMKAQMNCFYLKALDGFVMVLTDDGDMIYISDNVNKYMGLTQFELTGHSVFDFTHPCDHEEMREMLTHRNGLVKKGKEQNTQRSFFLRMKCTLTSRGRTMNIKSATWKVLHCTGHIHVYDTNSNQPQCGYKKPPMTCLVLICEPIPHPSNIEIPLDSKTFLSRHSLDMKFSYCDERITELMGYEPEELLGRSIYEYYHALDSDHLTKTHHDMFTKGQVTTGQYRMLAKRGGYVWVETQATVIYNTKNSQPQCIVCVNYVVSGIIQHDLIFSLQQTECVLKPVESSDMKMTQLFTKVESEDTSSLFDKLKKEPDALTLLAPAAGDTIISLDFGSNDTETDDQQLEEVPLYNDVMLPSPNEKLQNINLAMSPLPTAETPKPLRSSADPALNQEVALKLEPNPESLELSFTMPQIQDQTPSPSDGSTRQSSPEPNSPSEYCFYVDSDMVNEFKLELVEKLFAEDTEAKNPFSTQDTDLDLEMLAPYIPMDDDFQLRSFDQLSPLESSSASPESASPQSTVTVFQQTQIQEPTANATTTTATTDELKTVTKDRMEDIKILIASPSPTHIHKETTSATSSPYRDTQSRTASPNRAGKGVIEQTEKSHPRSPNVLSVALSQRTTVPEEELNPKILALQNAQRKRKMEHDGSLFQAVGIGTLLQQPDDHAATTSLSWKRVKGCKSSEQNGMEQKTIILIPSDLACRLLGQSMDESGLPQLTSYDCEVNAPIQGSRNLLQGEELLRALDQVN
How it was run: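 Cis-element reporter constructs were transiently transfected into HepG2 cells, which were treated for 24 h; reporter RNA was reverse-transcribed, amplified, labelled and resolved by capillary electrophoresis.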

[19] = ATG_M_06_CIS: Attagene CIS-FACTORIAL HepG2 Assay for M06 Transcription Factor (Internal Marker) (AID 2282950); details: HepG2 Attagene CIS-FACTORIAL M06 internal marker reporter; actives raise or lower the signal
How it was run: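 HepG2 cells transiently transfected with cis-regulated multiple reporter transcription units were exposed to chemical for 24 h; reporter mRNA was quantified by RT-PCR, 6-FAM primer labelling, HpaI digestion and capillary electrophoresis, fitted bidirectionally against DMSO.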

Measured: AC50

NC(=O)c1cnccn1
not listed: [18] | [19]
inactive: all other assays above

CCOC(=O)CC(C)C
not listed: [5] | [13] | [19]
inactive: all other assays above

C=COCC1CCC(COC=C)CC1 (stereo not given)
not listed: [5] | [6] | [9] | [11] | [19]
inactive: all other assays above

CCCC1CCOC(C)S1 (stereo not given)
active: [10] 54 µM
not listed: [8] | [11] | [13] | [19]
inactive: all other assays above

S=c1[nH][nH]c(=S)s1
not listed: [11] | [12] | [18]
inactive: all other assays above

CC(C)(C)c1ccc(S)cc1
active: [10] 6.36 µM
not listed: [19]
inactive: all other assays above

C=C(C)C(=O)OCCC[Si](OC)(OC)OC
not listed: [8] | [17] | [18]
inactive: all other assays above

CNC(=C[N+](=O)[O-])NCCSCc1ccc(CN(C)C)o1
not listed: [5] | [6] | [18]
inactive: all other assays above

CC(=O)c1ccc(O)cc1
active: [10] 100 µM
not listed: [12] | [19]
inactive: all other assays above
